Here are results for 40 molecules from PubChem BioAssay AID1445 (SRMLSC, 2008).

Structures are written as SMILES. Several values for one entry are separate records, joined by “and”; a condition that tells them apart may be missing. Equal values may be shown once. Among all 220,000 compounds or so, about 910 (0.41%) were called active.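 The calls were made as follows: active = primary inhibition above the hit cutoff, then over 50% inhibition at one or more dose response concentrations (cut at about 23% in these data, passing the limit was not always enough); inconclusive = conflicting primary data, or primary hits not chosen for dose response; inactive = low primary inhibition, or under 50% at every dose.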 Shown is part of a subset that was picked to be rich in actives. Entries with a potency or affinity are not part of this list. More than one record can exist for a structure, and the calls need not agree.

By inhibition is commonly meant the change of the read-out against control, counted positive when it falls.

Sequence of Aminopeptidase N (Plasmodium falciparum (isolate 3D7)) (O96935 whole entry, looked up): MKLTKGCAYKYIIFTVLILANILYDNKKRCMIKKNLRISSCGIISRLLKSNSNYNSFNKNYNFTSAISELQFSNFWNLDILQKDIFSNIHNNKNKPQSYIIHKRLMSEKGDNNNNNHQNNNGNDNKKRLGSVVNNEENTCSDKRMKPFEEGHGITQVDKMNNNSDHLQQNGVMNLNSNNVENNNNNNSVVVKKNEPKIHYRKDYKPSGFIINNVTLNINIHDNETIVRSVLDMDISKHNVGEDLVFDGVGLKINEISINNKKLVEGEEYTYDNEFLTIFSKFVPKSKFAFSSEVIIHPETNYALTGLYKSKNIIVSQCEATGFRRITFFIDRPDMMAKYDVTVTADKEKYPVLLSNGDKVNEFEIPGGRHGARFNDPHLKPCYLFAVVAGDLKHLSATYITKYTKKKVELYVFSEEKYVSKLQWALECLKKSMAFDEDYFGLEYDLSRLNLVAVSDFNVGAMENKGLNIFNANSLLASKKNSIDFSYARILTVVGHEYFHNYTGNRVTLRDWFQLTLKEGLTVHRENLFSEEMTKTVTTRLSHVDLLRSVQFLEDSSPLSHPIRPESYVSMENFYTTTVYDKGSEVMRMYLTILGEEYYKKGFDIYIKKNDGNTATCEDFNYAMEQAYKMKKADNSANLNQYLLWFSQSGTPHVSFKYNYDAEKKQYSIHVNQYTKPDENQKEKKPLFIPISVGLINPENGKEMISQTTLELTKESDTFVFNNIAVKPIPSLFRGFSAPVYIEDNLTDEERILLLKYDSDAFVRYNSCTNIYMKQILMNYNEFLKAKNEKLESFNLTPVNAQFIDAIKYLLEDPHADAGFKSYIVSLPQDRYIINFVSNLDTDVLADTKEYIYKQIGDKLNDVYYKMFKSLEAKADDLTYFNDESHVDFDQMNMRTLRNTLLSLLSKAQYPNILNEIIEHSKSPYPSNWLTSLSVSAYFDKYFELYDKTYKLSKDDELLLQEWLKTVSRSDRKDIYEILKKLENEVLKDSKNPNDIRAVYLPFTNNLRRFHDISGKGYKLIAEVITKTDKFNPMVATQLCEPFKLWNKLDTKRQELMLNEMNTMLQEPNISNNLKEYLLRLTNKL

This assay concerns the target Aminopeptidase N (Plasmodium falciparum (isolate 3D7)) (UniProt O96935). The experiment in a line: malaria alanyl aminopeptidase activity blockers – biochemical, fluorogenic H-Leu-NHMec substrate, 1536-well (AID 1445).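 Also: plate controls were DMSO full reaction for no effect and no enzyme background for full effect.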 The conditions noted are these: recombinant M1AAP, H-Leu-NHMec fluorogenic kinetic assay; at 30 µM; stronger effect = higher value.
With `CC(C)OC(=O)c1c(N)n(Cc2ccco2)c2nc3ccccc3nc12`, the inhibition was 26.7% (active). Under `C=CCNC(=O)c1c(N)n(Cc2ccco2)c2nc3ccccc3nc12` stands 24.2% (active); under `O=C(C1CCC(=O)N1Cc1ccccc1Cl)N1CCC2(CC1)OCCO2` (stereo not given), 4.98% (inactive).

On to `COc1cc2c(C(=O)N3CCN(C)CC3)c(C)n(C)c2cc1Br`, for which the inhibition was 0.34% (inactive).

Take `COc1ccc2c(c1)c(C(=O)O)c(C)n2C(C)C`: the inhibition is 1.69% (inactive). Take `CCOC(=O)C(O)(c1ccc(N=c2ccccn2C)cc1)C(F)(F)F` (stereo not given): the inhibition is 6.08% (inactive).

Take `Cc1cccc(N2CCc3c2nc2ccccc2c3N)c1`: the inhibition is 25.6% (active) and 6.14% (inactive). Regarding `CCC(=NCC1CCCO1)c1c(O)n(-c2ccccc2C)c(=O)[nH]c1=O` (stereo not given), the inhibition is 6.89% (inactive). As to `CC1CN=C(Nc2ccccc2)S1` (stereo not given), the inhibition was 4.63% (inactive).

For the molecule `CC(=O)c1cccc(NC2=NCC(C)S2)c1` (stereo not given), the inhibition is 24.8% (active).

On to `CCOC(=O)c1c(N)n(Cc2ccc(OC)cc2)c2nc3ccccc3nc12`, for which the inhibition is 13.6% (inactive). For the molecule `CCCCn1c(O)c(C(C)=NCc2ccc3c(c2)OCO3)c(=O)[nH]c1=O`, the inhibition is -11.8% (inactive). `CC1(C)CN=C(Nc2ccccc2C(F)(F)F)S1`: the inhibition was 2.41% (inactive). As for `Cc1ccc(S(=O)(=O)N2CCCCC2)cc1NC(=O)CN1CC=C(c2ccccc2)CC1`, the figure is 5.04% (inactive); as for `COC(=O)c1c(N)n(Cc2ccc(OC)cc2)c2nc3ccccc3nc12`, 13.7% (inactive). As for `COCCCn1c(N)c(C(=O)OCCOC)c2nc3ccccc3nc21`, the figure is 27.6% (active); as for `Cc1sc2nc(COC(=O)Cc3ccccc3)[nH]c(=O)c2c1C`, 13.2% (inactive).

Consider `CCCNC(=O)c1c(N)n(Cc2ccco2)c2nc3ccccc3nc12`, for which the inhibition is 19.9% (inactive).

`CCCCn1c(N)c(C(=O)OCCOC)c2nc3ccccc3nc21`: the inhibition is 17.7% (inactive). With `CCCCOCCCn1c(N)c(C(=O)OCCOC)c2nc3ccccc3nc21`, the inhibition is 19.1% (inactive). Regarding `CCOC(=O)c1nc2ccccc2c(=O)n1-c1cccc(C)c1`, the inhibition was 0.05% (inactive). `COCC(C)OC(=O)c1c(N)n(Cc2ccco2)c2nc3ccccc3nc12` (stereo not given): the inhibition was 17.3% (inactive). With `CC(C)CNC(=O)c1c(N)n(Cc2ccco2)c2nc3ccccc3nc12`, the inhibition is 13% (inactive). As for `CC(=NCCN1CCCCC1)c1c(O)n(Cc2ccccc2)c(=O)[nH]c1=O`, the figure is 11.5% (inactive); as for `CC1CN=C(Nc2ccc(F)c(Cl)c2)S1` (stereo not given), -0.44% (inactive). As to `c1ccc2sc(NC3=NCCN3)nc2c1`, the inhibition was 6.67% (inactive). As to `CCC(=NCc1ccco1)c1c(O)[nH]c(=O)[nH]c1=O`, the inhibition was 14.4% (inactive). Take `COC(=O)C(O)(c1cn(C)c2ccccc12)C(F)(F)F` (stereo not given): the inhibition was -1.11% (inactive). Consider `CCC(=NCCc1c[nH]c2ccccc12)c1c(O)n(-c2ccc(C)cc2)c(=O)[nH]c1=O`, for which the inhibition is 1.85% (inactive).

As for `COCCOC(=O)c1c(N)n(Cc2ccccc2)c2nc3ccccc3nc12`, the inhibition was 25% (active). `O=C1Nc2ccccc2C1Cc1nc2ccccc2c(=O)n1-c1ccccc1` (stereo not given): the inhibition was -1.31% (inactive). Take `CCC(=O)N1N=C2C3CCN(CC3)C2C1c1ccccc1` (stereo not given): the inhibition is 0.59% (inactive). On to `CCOC(=O)C(O)(c1cn(C)c2ccccc12)C(F)(F)F` (stereo not given), for which the inhibition was 25.5% (active). Turning to `Cc1cccc(-n2c(-c3cccs3)nc3ccccc3c2=O)c1`, the inhibition was 4.14% (inactive). Take `CC(=NCCN1CCOCC1)c1c(O)n(C2CCCCC2)c(=O)[nH]c1=O`: the inhibition is -4.11% (inactive). As to `CC(C)(C)OC(=O)c1c(N)n(Cc2ccco2)c2nc3ccccc3nc12`, the inhibition was 8.25% (inactive). Regarding `O=c1[nH]c(=O)n(Cc2ccco2)c(O)c1C=NC1CC1`, the inhibition is 2.96% (inactive).

Regarding `c1ccc(C2=NP(N3CCOCC3)(N3CCOCC3)=NC(N3CCOCC3)=N2)cc1`, the inhibition was -3.04% (inactive). On to `CC1(C)CN=C(Nc2nc3ccccc3s2)S1`, for which the inhibition is 26.9% (active).

Regarding `Cc1ccc(-n2c(O)c(C=Nc3ccc(S(=O)(=O)N(C)C)cc3)c(=O)[nH]c2=O)cc1`, the inhibition was 13.7% (inactive).
